# The campaign covered roughly 1,200 compounds. About 15 (1%) were called active. About 7% were inconclusive and are not listed. The entries come from a sample that favours actives as a whole. A number with no mark means an inactive call. Calls come from the whole dose curve; as a rule, active = well fitted activation curve with a large enough effect; inconclusive = small, poorly fitted or top-dose-only effect; inactive = flat fitted curve, though single readings scatter.
# Biological target: Beta-2 adrenergic receptor (Homo sapiens) (UniProt P07550)
# Sequence (P07550 whole entry, looked up): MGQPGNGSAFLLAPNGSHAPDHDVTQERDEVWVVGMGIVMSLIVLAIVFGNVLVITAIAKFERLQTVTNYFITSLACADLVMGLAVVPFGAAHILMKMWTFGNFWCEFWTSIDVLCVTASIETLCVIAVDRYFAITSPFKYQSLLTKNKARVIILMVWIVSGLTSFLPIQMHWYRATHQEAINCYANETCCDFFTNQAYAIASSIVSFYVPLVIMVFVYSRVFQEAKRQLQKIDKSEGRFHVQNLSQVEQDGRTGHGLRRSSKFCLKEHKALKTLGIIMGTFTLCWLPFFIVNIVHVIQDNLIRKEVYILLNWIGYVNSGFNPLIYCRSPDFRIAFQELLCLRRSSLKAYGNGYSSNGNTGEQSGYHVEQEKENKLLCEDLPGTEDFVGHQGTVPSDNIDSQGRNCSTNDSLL
# Assay: qHTS assay of beta-arrestin-biased ligands of beta2-adrenergic receptor: Hit Validation;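 for activation: plate controls were DMSO for no effect and maximal isoproterenol or metaproterenol response for full effect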
# Details: cell-based beta-arrestin recruitment to beta2AR; Potency: activation; series mostly up to 46.1 µM; activation: at the top concentration
# From the text: The concept of biased agonism is an emerging concept of molecular pharmacology which proposes that seven transmembrane receptors (7TMRs) or G protein-coupled receptors (GPCRs), exist in multiple signaling conformations and complexes and that ligands (either agonists or antagonists) can induce signaling biased responses for distinct signal transduction cascades.
# Furthermore, accumulating evidence over the last decade has drawn attention to a novel function of beta-arrestins as signal transducers that scaffold various signaling molecules upon activation of 7TMRs. […] This beta-arrestin-biased signaling presumably leads to distinct physiological outcomes from those by G protein activation.
# Additionally, the active receptor conformations which […] on this beta-arrestin signaling are likely different from those activating G protein signaling
# The goal of this screening project will be to discover and optimize novel beta-arrestin-biased ligands for beta2-AR signaling. A luminescent cell-based assay for beta2-AR-mediated agonism, known as the Tango assay, has been validated in which ligand binding of a recombinant beta2-AR and subsequent recruitment of a recombinant beta-arrestin lead to the release of the transcriptional activator tTA, which upregulates transcription of a tTA-responsive luciferase gene.
# NIH Molecular Libraries Probe Production Network [MLPCN]
# NIH Chemical Genomics Center [NCGC]
# PI: Bryan Roth (UNC) and Bob Lefkowitz (Duke)
# NCGC Assay Protocol Summary:
# Tango cells were dispensed into white, solid, tissue-culture-treated 1536-well plates at 1500 cells/well in DMEM, containing 1% fetal bovine serum (FBS). Then, 23 nL of compounds or DMSO were delivered to each well using a pin tool. Plates were incubated at 37 degrees C, 5% CO2 for 18 hr. Then 2.5 uL luminescent substrate mix (in-house prepared: 150 mM Tris-Cl, pH 7.6, 3 mM MgCl2, 1% Triton X-100, 5 mM DTT, 0.5 mM CoA, 0.15 mM ATP, 0.44 mM D-luciferin, final concentrations) was added to each well. Plates were then incubated for 15 minutes at room temperature, and subsequently measured on a ViewLux plate reader for luminescent signal using a clear filter with a 10 second exposure and 2x binning. The %Activity was determined from the corrected luminescence values.
# Concentration-response curves were fitted to the signals arising from the resulting luminescence. The concentration-effect curves were then classified based on curve quality (r2), response magnitude and degree of measured activity, and compounds were subsequently categorized based on their curve class.
# Keywords: biased agonism, beta2-AR, beta-arrestin, GPCR, 7TMR, Tango, luminescence, MLSMR, MLPCN, NIH Roadmap, qHTS, NCGC
# Potency is the fitted concentration of half-maximal effect.
Structure (SMILES),activation [%],Potency
O=C(NC(=S)N1CCCCCC1)c1ccccc1Cl,-2.85,–
O=C(N/N=C/C(Br)=C/c1ccccc1)c1cnccn1,3.91,–
CN(Cc1ccccc1)C(=O)CN1C(=O)c2ccccc2C1=O,-3.09,–
CCOC(=O)C1CCN(Cc2cnc(Oc3ccc(N)cc3)s2)CC1,-1.52,–
Cc1nc2ccc(NC(=O)CS(=O)(=O)c3ccccc3)cc2s1,-1.85,–
CCCCn1c(Cc2ccccc2)n[nH]c1=S,-2.41,–
O=c1[nH]c2c(cnn2-c2ccc(Cl)cc2)c(=O)n1-c1cccc(Cl)c1,-4.33,–
CCCCOc1ccc(NC(=O)CSc2cccc3cccnc23)cc1,-0.82,–
CC(=O)O[C@H]1C2OC(=O)C(C)=C2[C@@H]2OC(=O)[C@]3(CCC4OC41C)OC23 (some centres not stated),-1.78,–
CCC(NC(C)C)C(O)c1ccc(O)c2[nH]c(=O)ccc12 (configuration not stated),–,0.0164 µM (active)
CCCC(=O)NC(c1ccc(OC)cc1)c1ccc2cccnc2c1O (configuration not stated),–,4.11 µM (active)
CC1=NN(C(N)=S)C(=O)C1N=Nc1ccc([N+](=O)[O-])cc1 (configuration not stated),-2.82,–
Cc1ccc2nc(N3C(=O)CNC3=S)sc2c1,-2.5,–
COc1ccc(OC)c(NC(=O)Cn2c(CCC(=O)O)ccc2-c2ccccc2)c1,-1.92,–
S=c1nc2ccccc2c2nc(-c3ccccc3)[nH]n12,-2.79,–
CC1CCCN(C(=O)Cn2nnc(-c3ccc(F)cc3)n2)C1 (configuration not stated),-0.544,–
COCCNC(=S)N/N=C(\C)c1ccc(Cl)c(Cl)c1,-1.6,–
COc1ccc(NC(=S)NC(=O)c2ccc(Br)o2)cc1,-3.83,–
COc1ccccc1-[n+]1c(C)cc(/C=C2\Sc3ccccc3N2C)cc1C,4.51,–

Structure (SMILES),activation [%],Potency
CCCCOc1ccc(C(O)(CCC)CCN2CCOCC2)cc1 (configuration not stated),-1.83,–
CC(=O)/C(=N\Nc1ccc(Cl)cc1Cl)Sc1cccc2cccnc12,-3.04,–
Cc1ccc(C2C3=C(CC(C)(C)CC3=O)NC3=C2C(=O)c2ccccc23)cc1 (configuration not stated),0.4,–
CCCCc1nnc(NC(=O)c2ccccc2OCc2c(C)noc2C)s1,-1.03,–
C=C(C)c1cccc(C(C)(C)NC(=O)NC(c2ccccc2)c2ccc(OC)cc2)c1 (configuration not stated),8.73,–
Cc1cc(C)n(-c2nc(NC(C)C)nc(NC(C)C)n2)n1,-3.01,–
COc1ccc(-c2cn3cccnc3n2)cc1F,-3.26,–
COc1ccc(N/C=C/C(=O)C(F)(F)F)cc1,-0.916,–
Cc1noc(/C=C/c2ccco2)c1S(=O)(=O)N1CCC(C(=O)N2CCc3ccccc3C2)CC1,-3.07,–
Clc1ccc(OCc2nc(-c3ccccn3)n[nH]2)cc1,-1.51,–
CCCCCOCC1CC(C/C(C)=N/NC(N)=S)C(=O)O1 (configuration not stated),-1.64,–
Cc1cccc(NC(=S)NC(=O)c2cccs2)n1,-2.07,–
O=c1[nH]c(CSc2ccccn2)nc2c1cnn2-c1ccccc1,-0.631,–
COC(=O)c1cc(Br)c(=O)n(CCc2ccc(O)cc2)c1,-1.68,–
CCN(CC)CCC(=O)N1c2ccccc2Sc2ccc(NC(=O)OC)cc21,-1.25,–
COc1ccc(-c2c(-c3ccccc3)c(C(=O)C(=O)NCCCN(C)C)n3ccc4cc(OC)c(OC)cc4c23)cc1OC,-2.83,–
Cc1cccc(NC(=S)NC2CCCC2)n1,-2.16,–
C=CCNC(=S)N/N=C/c1ccc(-c2cc(Cl)ccc2Cl)o1,-2.16,–
Cc1nnc(NC(=O)c2ccc3ccccc3c2)o1,-1.26,–

Structure (SMILES),activation [%],Potency
Oc1c(CNc2ccccc2)cc(COCc2ccccc2)c2cccnc12,-5.03,–
CC(C)c1nnc(NC(=O)c2cnccn2)s1,0.236,–
CNC(=S)N/N=C1\CC(c2ccccc2)Oc2ccccc21 (configuration not stated),-2.26,–
CCCNC(=O)c1ccc(N2CCC3(CC2)CC(c2cccc(Br)c2)=NO3)c(NC(=O)c2ccc(Br)cc2)c1,-1.42,–
C/C(CS(=O)(=O)c1ccc(Cl)c(Cl)c1)=N/NC(N)=S,-1.93,–
CCOC(=O)c1cccc(NC(=O)c2cncc(Br)c2)c1,-2,–
S=C(NCc1ccccn1)Nc1ccc(Cl)c(Cl)c1,-3.46,–
Cn1cccc1C(=O)NC(=O)CSc1cccc[n+]1[O-],-3.1,–
Cc1nc(COC(=O)c2ccc(S(=O)(=O)N3CCCC3)cc2)cs1,-0.855,–
Cc1ccc(N=C2NC(=O)/C(=C/C=C/c3ccco3)S2)cc1,-2.91,–
O=C(Oc1c(Cl)cc(Cl)c2cccnc12)c1cccs1,-2.15,–
Cc1cccc(NC(=S)N=Nc2c(O)n(CN3CCOCC3)c3ccccc23)c1C,-2.46,–
CCOC(=O)C1CCN(C(=O)Nc2c(-c3ccccc3)noc2C)CC1,-2.17,–
Cc1c(C(=O)OC2CCC(C)CC2)[nH]c2c1C(=O)CCC2 (configuration not stated),-0.463,–
O=C(COC(=O)c1cc(=O)c2ccccc2o1)Nc1ccc2ccccc2c1,-3.15,–
COc1ccc(OC)c(CNC(=O)CCCc2cn(C)c3ccccc23)c1,-4.25,–
COc1ccc2c(c1)c(=O)c(C(=O)c1ccccc1)cn2Cc1ccc(C)cc1,-0.974,–
CCOc1ccc(/C=N/NC(=O)Cc2csc(Nc3cccc(C(F)(F)F)c3)n2)c(OCC)c1,4.88,–
CCOC(=O)n1c(=O)oc2cc(S(=O)(=O)N3CCCCC3)ccc21,-4.09,–

# From PubChem BioAssay AID588463 (National Center for Advancing Translational Sciences (NCATS), 2011)
